Experimental data taken from PubChem BioAssay (NCATS).
Results filed as inconclusive are left out. A number with no mark means an inactive call. Activity calls are given as the source filed them. Unless noted, calls follow the shape of the dose curve; as a rule, active = well fitted curve in the direction sought with a large enough effect; inconclusive = small, poorly fitted or top-dose-only effect, or another doubt; inactive = no such curve, though single readings can be large; an effect the other way counts as inactive or inconclusive.

Biological target: Cytochrome P450 2C19 (Homo sapiens) (UniProt P33261)
Assay: qHTS Assay for Inhibitors and Substrates of Cytochrome P450 2C19 (AID 899); also: nearly all actives have a fitted effect of over 60% in size
Details: recombinant CYP2C19, luciferin-H EGE luminescence; series mostly up to 57.1 µM
In short: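 Luminescent read-out of luciferin formed from Luciferin-H EGE (10uM, equal to KM). Enzyme 5nM in 50mM KPO4; compound added, 10 min at 37C, then NADPH regenerating system for 60 min at 37C. Full inhibition defined by 57uM ketoconazole.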
Potency is read from the fitted curve at half-maximal effect.

Sequence of Cytochrome P450 2C19 (Homo sapiens) (P33261 whole entry, looked up): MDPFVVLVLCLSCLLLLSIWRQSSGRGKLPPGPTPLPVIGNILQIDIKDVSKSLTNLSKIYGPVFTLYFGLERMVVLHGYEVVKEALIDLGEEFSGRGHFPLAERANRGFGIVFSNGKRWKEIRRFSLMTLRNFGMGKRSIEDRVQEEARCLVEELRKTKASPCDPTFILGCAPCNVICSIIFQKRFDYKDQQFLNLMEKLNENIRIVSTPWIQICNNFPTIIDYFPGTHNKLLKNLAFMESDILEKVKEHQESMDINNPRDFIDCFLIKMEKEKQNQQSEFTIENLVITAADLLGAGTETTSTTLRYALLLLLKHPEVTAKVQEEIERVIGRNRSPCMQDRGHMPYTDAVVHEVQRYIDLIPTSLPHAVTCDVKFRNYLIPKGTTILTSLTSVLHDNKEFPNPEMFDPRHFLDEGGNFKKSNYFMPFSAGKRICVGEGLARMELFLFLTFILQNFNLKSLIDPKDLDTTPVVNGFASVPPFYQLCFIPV

With `CN(Cc1ccco1)c1ncncc1-c1ccccc1C(F)(F)F` as the compound, how does the Potency read?
The Potency was 3.98 µM (active).

With `COc1ccc2[nH]cc(CCNc3ccnc(-c4c(C)noc4C)n3)c2c1` as the compound, how does the Potency read?
Its Potency is 1.58 µM (active).

With `COc1ccccc1CNc1cc(-c2ccccc2C(F)(F)F)ncn1` as the compound, how does the Potency read?
Its Potency is 1 µM (active).

Which Potency does the source give for `Cc1ccccc1-c1ccc2ncnc(NCc3cccnc3)c2c1` here?
Its Potency is 1.58 µM (active).

Which Potency does the source give for `CNc1nc(-c2cccc(C#N)c2)nc2ccccc12` here?
The Potency was 7.94 µM (active).

With `COc1ccccc1CNc1ncnc2ccc(-c3ccc4c(c3)OCO4)cc12` as the compound, how does the Potency read?
The Potency was 3.16 µM (active).

Which Potency does the source give for `COc1cccc(-c2nccc(NCc3ccccc3OC)n2)c1` here?
The Potency was 5.01 µM (active).

Test system: not listed separately
Assay: qHTS Assay for Identification of Small Molecule Agonists for Hypoxia Response Element Signaling Pathway (AID 914; active = well fitted activation curve with a large enough effect in the signal ratio, with a control signal flat, not every such curve was filed as active; the % refers to the signal ratio; as to activation: % of control where 0% means no effect)
Details: ME-180 (cervical carcinoma) HRE-bla reporter, beta-lactamase ratio, CoCl2, 17 h; activation: hits give high values
In short: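 Cells were plated overnight, pin-dosed with compound in a titration series, co-stimulated with EC50 CoCl2 and incubated 17 hours at 37 degrees Celsius. CCF4 substrate was then loaded, and AC50 values came from the 460nm/530nm ratio.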

Which activation does the source give for `CS(=O)(=O)Nc1cccc(-c2cc(Nc3ccccc3)ncn2)c1` here?
The activation was -13.8%.

With `CCNc1ncc2nc(-c3ccc(OC)cc3)c(=O)n(CCc3ccccc3)c2n1` as the compound, how does the Potency read?
Its Potency is 0.501 µM (active).

For `CCNc1ncc2nc(-c3ccc(Cl)cc3)c(=O)n(Cc3cccc(OC)c3)c2n1`, which Potency is on record?
Its Potency is 0.316 µM (active).

For `O=c1c(-c2ccc(Cl)cc2)nc2cnc(N3CCOCC3)nc2n1Cc1ccc(F)cc1`, which Potency is on record?
Its Potency is 3.16 µM (active).

Which Potency does the source give for `COCCNc1ncnc2ccc(-c3c(C)noc3C)cc12` here?
Its Potency is 1.58 µM (active).

Which Potency does the source give for `N#CCCn1c(=O)c(-c2ccc(F)cc2)nc2cnc(N3CCNCC3)nc21` here?
The Potency was 3.16 µM (active).

With `COc1ccccc1-c1cc(NCc2cnc(C)cn2)ncn1` as the compound, how does the activation read?
Its activation is 25.8%.

Biological target: Dual specificity protein kinase CLK4 (Homo sapiens) (UniProt Q9HAZ1)
Assay: qHTS Assay for Inhibitors of CDC-like Kinase 4 (ADP-Glo Assay) (AID 1771); also: nearly all actives have a fitted effect of over 70% in size
Details: recombinant CLK4, ADP-Glo luminescence; series mostly up to 80 µM
In short: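 Compounds are pin-transferred onto substrate mix (100 uM RS peptide, 1 uM ATP), then 25 nM Clk4 is added. After 1 hr at room temperature, ADP-Glo reagent runs 45 min, detection reagent 30 min, then luminescence is read.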

Sequence of Dual specificity protein kinase CLK4 (Homo sapiens) (Q9HAZ1 whole entry, looked up): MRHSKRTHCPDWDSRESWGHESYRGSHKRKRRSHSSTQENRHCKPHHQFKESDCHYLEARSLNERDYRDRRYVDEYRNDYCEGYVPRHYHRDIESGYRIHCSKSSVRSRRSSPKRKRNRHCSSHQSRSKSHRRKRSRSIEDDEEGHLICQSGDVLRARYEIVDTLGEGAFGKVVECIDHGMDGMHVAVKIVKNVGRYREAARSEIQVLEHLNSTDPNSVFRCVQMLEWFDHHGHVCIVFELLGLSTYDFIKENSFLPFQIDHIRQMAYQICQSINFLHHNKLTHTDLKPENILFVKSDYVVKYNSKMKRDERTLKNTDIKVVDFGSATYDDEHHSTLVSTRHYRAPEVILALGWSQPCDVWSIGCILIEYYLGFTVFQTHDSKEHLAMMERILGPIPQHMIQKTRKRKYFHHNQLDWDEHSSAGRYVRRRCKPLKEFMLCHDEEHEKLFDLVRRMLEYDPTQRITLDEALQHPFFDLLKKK

For `Cc1cnc(CNc2cc(-c3cccnc3)ncn2)cn1`, which Potency is on record?
Its Potency is 31.6 µM (active).

For `CS(=O)(=O)Nc1cccc(-c2cc(Nc3ccccc3)ncn2)c1`, which Potency is on record?
The Potency was 35.5 µM (active).

With `CCNc1ncc2nc(-c3ccc(OC)cc3)c(=O)n(CCc3ccccc3)c2n1` as the compound, how does the Potency read?
The Potency was “inactive”.

Which Potency does the source give for `COc1ccccc1CNc1cc(-c2ccccc2Cl)ncn1` here?
Its Potency is 15.8 µM (active).

Which Potency does the source give for `Cc1noc(C)c1-c1cncnc1-n1ccnc1` here?
Its Potency is “inactive”.

With `CCNc1ncc2nc(-c3ccc(Cl)cc3)c(=O)n(Cc3cccc(OC)c3)c2n1` as the compound, how does the Potency read?
The Potency was “inactive”.

Which Potency does the source give for `COc1cccc(Nc2ncc3ncc(=O)n(C[C@H]4CCCO4)c3n2)c1` here?
The Potency was 1.58 µM (active).

Which Potency does the source give for `O=c1c(-c2cccc(Cl)c2)nc2cncnc2n1-c1ccccc1` here?
The Potency was “inactive”.

With `CN(Cc1ccco1)c1ncncc1-c1ccccc1C(F)(F)F` as the compound, how does the Potency read?
Its Potency is “inactive”.

With `COc1ccc2[nH]cc(CCNc3ccnc(-c4c(C)noc4C)n3)c2c1` as the compound, how does the Potency read?
Its Potency is “inactive”.

With `COc1cccc(Cn2c(=O)c(-c3cccs3)nc3cnc(OC)nc32)c1` as the compound, how does the Potency read?
The Potency was “inactive”.

With `O=c1c(-c2ccc(Cl)cc2)nc2cnc(N3CCOCC3)nc2n1Cc1ccc(F)cc1` as the compound, how does the Potency read?
The Potency was “inactive”.

For `COCCNc1ncnc2ccc(-c3c(C)noc3C)cc12`, which Potency is on record?
Its Potency is 0.708 µM (active).

With `CN(Cc1ccco1)c1nc(-c2ccoc2)nc2ccccc12` as the compound, how does the Potency read?
The Potency was “inactive”.

For `COc1cccc(Cn2c(=O)c(-c3cccs3)nc3cnc(N4CCNCC4)nc32)c1`, which Potency is on record?
Its Potency is “inactive”.

Which Potency does the source give for `COc1ccccc1CNc1cc(-c2ccccc2C(F)(F)F)ncn1` here?
The Potency was “inactive”.

Which Potency does the source give for `N#CCCn1c(=O)c(-c2cc(F)cc(F)c2)nc2cnc(Nc3ccccc3)nc21` here?
Its Potency is “inactive”.

With `COc1cccc(Nc2ncc3nc(CCc4ccccc4)c(=O)n(Cc4cccs4)c3n2)c1` as the compound, how does the Potency read?
The Potency was “inactive”.

With `Cc1ccccc1-c1ccc2ncnc(NCc3cccnc3)c2c1` as the compound, how does the Potency read?
Its Potency is 11.2 µM (active).

Which Potency does the source give for `Cc1cnc(CNc2ncncc2-c2ccc(N(C)C)cc2)cn1` here?
The Potency was 15.8 µM (active).

With `Cc1cnc(CNc2cc(-c3ccccc3Cl)ncn2)cn1` as the compound, how does the Potency read?
The Potency was 20 µM (active).

Which Potency does the source give for `CCNc1ncc2nc(CCc3ccccc3)c(=O)n(C[C@H]3CCCO3)c2n1` here?
Its Potency is “inactive”.

Which Potency does the source give for `COc1cccc(Cn2c(=O)c(-c3cccc(C#N)c3)nc3cnc(N4CCOCC4)nc32)c1` here?
Its Potency is “inactive”.

For `CN(C)C(=O)c1ccc(-c2cc(N(C)Cc3ccco3)ncn2)cc1`, which Potency is on record?
Its Potency is 28.2 µM (active).

With `COc1ccc(CNc2nc(-c3cccc(C#N)c3)nc3ccccc23)c(OC)c1` as the compound, how does the Potency read?
Its Potency is “inactive”.

Which Potency does the source give for `CN(C)C(=O)c1ccc(-c2cncnc2Nc2ccc(F)cc2)cc1` here?
Its Potency is 25.1 µM (active).

With `CCNc1ncc2nc(CCc3ccccc3)c(=O)n(Cc3ccc(F)cc3)c2n1` as the compound, how does the Potency read?
The Potency was “inactive”.

With `CS(=O)(=O)Nc1cccc(-c2ccc3ncnc(N4CCOCC4)c3c2)c1` as the compound, how does the Potency read?
The Potency was 6.31 µM (active).

With `COc1cccc(Cn2c(=O)c(CCc3ccccc3)nc3cnc(N4CCOCC4)nc32)c1` as the compound, how does the Potency read?
The Potency was “inactive”.

Which Potency does the source give for `COc1ccccc1CNc1ccnc(-c2c(C)noc2C)n1` here?
Its Potency is “inactive”.

For `CNc1nc(-c2cccc(C#N)c2)nc2ccccc12`, which Potency is on record?
The Potency was 11.2 µM (active).

With `COc1cccc(-c2nc(NCCNC(C)=O)c3ccccc3n2)c1` as the compound, how does the Potency read?
The Potency was 28.2 µM (active).

Which Potency does the source give for `COc1ccccc1CNc1ccnc(-c2ccccc2OC)n1` here?
The Potency was “inactive”.

Which Potency does the source give for `COc1ccccc1CNc1ncnc2ccc(-c3ccc4c(c3)OCO4)cc12` here?
Its Potency is 0.158 µM (active).

For `N#CCCn1c(=O)c(-c2ccc(F)cc2)nc2cnc(N3CCNCC3)nc21`, which Potency is on record?
Its Potency is “inactive”.

For `COc1cccc(-c2nccc(NCc3ccccc3OC)n2)c1`, which Potency is on record?
The Potency was 14.1 µM (active).

With `Cc1noc(C)c1-c1nc(NC2CC2)c2ccccc2n1` as the compound, how does the Potency read?
Its Potency is 14.1 µM (active).

Which Potency does the source give for `COc1ccccc1-c1cc(NCc2cnc(C)cn2)ncn1` here?
Its Potency is 28.2 µM (active).

For `COc1cccc(Nc2ncc3nc(-c4ccc(Cl)cc4)c(=O)n(C[C@H]4CCCO4)c3n2)c1`, which Potency is on record?
Its Potency is “inactive”.

Which Potency does the source give for `CN(Cc1ccco1)c1cc(-c2cccc(C#N)c2)ncn1` here?
The Potency was 28.2 µM (active).
